Source: PubChem (National Center for Advancing Translational Sciences (NCATS))
L3MBTL1 inh: inhibitors of human L3MBTL1; Q9Y468; AlphaScreen L3MBTL1–H3K9me1 peptide binding; Potency, µM (highest dose often 57.1 µM), for the others: at the highest dose activity, negative = inhibition, usual class: inhibitors; 230,000 tested, 0.66% active; AID 485360; note: % is set by controls: 0 for no effect and ±100 for the full control effect; nearly all actives have a fitted effect of over 60% in size
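Displacement of a biotinylated histone H3(1-15) peptide monomethylated at Lys9 (75 nM) from L3MBTL1 (50 nM) was measured by AlphaScreen after a 30 min room-temperature compound incubation; cefsulodin titration served as intraplate control.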
BAZ2B inh: blocks human BAZ2B; Q9UIF8; AlphaScreen BAZ2B-H3K14Ac peptide displacement; Potency, µM (highest dose often 114 µM), for inactives: at the highest dose activity change, negative = inhibition, usual class: inhibitors; 360,000 tested, 4.4% active; AID 504333; note: % is set by controls: 0 for no effect and ±100 for the full control effect; nearly all actives have a fitted effect of over 60% in size
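Multi-concentration screen (max 110 uM) measuring displacement of acetylated histone H3 peptide from BAZ2B by AlphaScreen, using 50 nM protein, 50 nM peptide and 10 ug/mL streptavidin donor plus Ni-chelate acceptor beads.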
HP1b chromo inh: blocks HP1-beta chromodomain binding to methylated histone tails; AlphaScreen HP1-beta / biotin-H3K9me3 peptide binding; Potency, µM (doses to about 114 µM), without a hit: at the highest dose activity change, negative = inhibition, usual class: inhibitors; 390,000 tested, 0.56% active; note: nearly all actives have a fitted effect of over 70% in size
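Compound inhibition of the preformed complex between 50 nM HP1-beta and 50 nM biotinylated H3K9me3 peptide was read by AlphaScreen. Buffer was PBS pH 7.4 with 0.01% Tween-20. Incubations ran 30 min at room temperature, with 10 ug/mL donor/acceptor beads.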
JMJD2A Tudor: inhibitors of human JMJD2A Tudor domain; O75164; AlphaScreen JMJD2A-Tudor / H3K4me3 peptide binding; Potency, µM (series often up to 114 µM), for the others: top-dose activity change, negative = inhibition, hits mostly inhibitors; 390,000 tested, 4.4% active; AID 504339; note: % is set by controls: 0 for no effect and ±100 for the full control effect; nearly all actives have a fitted effect of over 50% in size
G9a block: blocks human histone lysine methyltransferase G9a; Potency, µM (top dose mostly 102 µM), for the others: at the highest dose activity, negative = inhibition, hits mostly inhibitors; G9a H3K9 monomethylation, AlphaScreen, 2 h; 350,000 tested, 8.8% active; AID 504332; Q96KQ7; note: % is set by controls: 0 for no effect and ±100 for the full control effect; nearly all actives have a fitted effect of over 75% in size
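Quantitative HTS format: methyltransferase activity on a biotin-tagged H3K9 peptide is measured by AlphaScreen, using a rabbit anti-monomethyl-H3K9 antibody with streptavidin donor and anti-IgG acceptor beads. Final levels are 20 nM enzyme, 500 nM peptide, 20 uM SAM; 2 h RT.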
* hit, by the source's call; ? = inconclusive; . = no result given; [ ] = another dose, or the depositor's remark. In the library only some 11% were active in any assay of this set; here they are far more common. Calls come from the whole dose curve; as a rule, active = well fitted inhibition curve with a large enough effect; inconclusive = small, poorly fitted or top-dose-only effect; inactive = no such curve, though single readings can be large or run the other way. Potency is the fitted concentration of half-maximal effect.

SMILES | L3MBTL1 inh | BAZ2B inh | HP1b chromo inh | JMJD2A Tudor | G9a block
Cc1nc(SCc2nc3ccc(F)cc3[nH]2)c2oc3ccccc3c2n1 | -1% | . | 25% | ? | .
COC(=O)N1CCC2(CCCN(C(=O)Nc3ccccc3)C2)CC1 | . | . | . | . | -1%[12.7 µM]
CN1CCC(Oc2ccccc2Sc2ccccc2)CC1 | -16% | -37% | ? | 0.71µM* | ?
CCc1ccc(Cn2c(CNS(=O)(=O)c3ccc([N+](=O)[O-])cc3)nc3cccnc32)cc1 | . | -1% | 33%[57 µM] | -8% | 27%[59 µM]
COc1ccc(OC)c(-c2nnc3n(Cc4ccc(C)cc4)c(=O)c4ccccc4n23)c1 | . | -6% | 26% | -4% | -31%[59 µM]
COCCCn1c(=O)/c(=C/c2ccccc2OC(F)F)s/c1=C(\C#N)C(=O)NCCOC | . | . | 5% | -17% | .
CCC(C)(C)n1nnnc1C(c1cc2ccc(OC)cc2[nH]c1=O)N1CCc2ccccc2C1 (stereo unspecified) | 31%[11.4 µM] | -14% | 39% | -29% | 2.5µM*
CCOc1ccccc1NC(=O)CC1Nc2ccccc2NC1=O (stereo unspecified) | 1%[11.4 µM] | -28% | 8% | -23% | 14µM*
COc1cccc(/C=C2\SC(=S)N(CCCC(=O)Nc3ccc(C(=O)O)cc3)C2=O)c1 | . | ? | -9% | ? | .
COC(=O)C1CCN(C(=O)COC(=O)C2CCN(S(=O)(=O)c3c(Cl)cccc3Cl)CC2)CC1 | -6% | 1% | -3% | -21% | ?
COc1ccc(N2CCN(CC(O)COC(c3ccccc3)c3ccccc3)CC2)cc1 (stereo unspecified) | . | 45µM* | ? | 45µM* | 40µM*
CCOc1ccc(CNC(=O)CCS(=O)(=O)c2cc3c(cc2Cl)NC(=O)CO3)cc1OC | . | 3% | 47% | 5% | 4%[59 µM]
Cc1nn(S(=O)(=O)c2ccc(F)cc2)c(C)c1S(=O)(=O)N1CCOCC1 | . | ? | 5% | -12% | 35µM*
CCOC(=O)c1cnc2cc(C(F)(F)F)ccc2c1Nc1ccc(F)cc1F | . | -1% | 55% | -5% | 19%[59 µM]
CC(=O)C1=C(C)NC(SCC(=O)c2ccccc2)=C(C#N)C1CC(C)C (stereo unspecified) | . | ? | 44% | 56µM* | ?
CCOc1ccccc1C1C2C(=O)N(c3ccccc3)C(=O)C2ON1c1ccccc1 (stereo unspecified) | -1% | . | 38% | -18% | ?
Cc1ccc(NC(=O)CSc2nccn2C2CCCC2)cc1 | . | -29% | 15% | -20% | -11%[59 µM]
Cc1onc(NC(=O)c2ccc(Cl)cc2Cl)c1Br | . | -5% | 11% | -22% | 18µM*
Oc1ccc(/C=N/Nc2cc(N3CCOCC3)nc(N3CCOCC3)n2)cc1O | -7% | ? | ? | 56µM* | ?
CCOC(=O)c1cc(-c2ccc(C)o2)nn1CCC#N | -3% | -39% | 6% | -14% | 13µM*
Cc1ccc2nc(-c3ccc(NC(=O)COCC(=O)O)cc3)sc2c1 | 0% | -4% | 23% | -20% | 50µM*
O=C1c2sc3nc4n(c(=O)c3c2CCC1Br)CCCCC4 (stereo unspecified) | -8% | 50µM* | ? | 7.9µM* | 4%[0.501 µM]
CCOC(=O)COn1c(=O)c(-c2ccc(Cl)cc2)[n+]([O-])c2ccccc21 | . | 3% | 26% | -9% | 9%
COc1cc(/C=C/C(=O)c2c(O)cc(C)oc2=O)cc(OC)c1O | . | ? | 13% | -35%[57.1 µM] | 45µM*
C[C@]12CC[C@@H]3c4ccc(O)cc4CC[C@H]3[C@@H]1CCC2OC(=O)CCC1CCCC1 (stereo partly specified) | . | . | . | . | 2%[59 µM]
SMILES | L3MBTL1 inh | BAZ2B inh | HP1b chromo inh | JMJD2A Tudor | G9a block
CC(C)(C)c1ccc(C(=O)Nc2nnc3n2CCS3)cc1 | . | 2% | 24%[57 µM] | -4% | 53%[59 µM]
Cc1cccc(N2CCN(C(=O)c3oc(=O)c4ccccc4c3-c3ccccc3)CC2C)c1 (stereo unspecified) | . | . | 7% | -28% | -33%[59 µM]
CN1CCC(N(C)S(=O)(=O)c2ccc(NC(=O)COc3ccc(F)cc3Cl)cc2)CC1 | . | -30% | 21% | -9% | ?
CN(c1cccc(NC(=O)CN(c2ccc(C34CC5CC(CC(C5)C3)C4)cc2)S(C)(=O)=O)c1)S(C)(=O)=O | -14% | -27% | -3% | ? | -6%
Cc1cccc(NC(=S)N2CCC(NC(=O)c3ccco3)CC2)c1 | . | -12% | 41% | -11% | ?
COc1cc(CNn2cn[nH]c2=S)cc(Cl)c1OCc1ccccc1 | -2% | -6% | 3% | -22% | 10µM*
Cc1ccc(CN2CCc3[nH]c(=S)[nH]c(=O)c3C2)cc1 | . | -13% | 19%[57 µM] | -12% | ?
COC1CCN(Cc2c(C(=O)N3CCc4ccccc4C3)nc3ccc(Cl)cn23)CC1 | . | -5% | 11% | -10% | .
O=C(CN1CCc2ccccc21)NCc1ccccc1Cl | -8% | -37% | -9% | ? | 71µM*
Cc1ccc(-n2c(N)c(C(=O)N3CCN(C)CC3)sc2=S)cc1 | -6% | -24% | ? | ? | 2µM*
C[C@@H](CNC1CCCCC1)OC(=O)c1ccccc1 | . | . | . | . | 17%[21.5 µM]
CN1CCc2c(sc3nc(NN)n(Cc4ccccc4)c(=O)c23)C1 | -5% | ? | -20% | ? | 45µM*
COc1ccc(CNC(=O)CCNC(=O)N2CCn3c2nc2ccccc23)cc1 | . | -17%[57.1 µM] | 34% | 40µM* | 45µM*
COc1cc(/C=C2\SC(=S)N(CCC(=O)N3CCN(C)CC3)C2=O)cc(OC)c1OC | . | -13% | ? | ? | 50µM*
COc1ccc(NS(=O)(=O)c2cc3[nH]c(=O)c(=O)[nH]c3cc2C)cc1OC | . | 79µM* | 40% | -5% | -26%[59 µM]
CCn1cc(C(=O)O)c(=O)c2cc(F)c(N3CCN(C(=S)NC(=O)c4ccccc4Br)CC3)cc21 | . | 71µM* | -7% | -25% | 4%
CCCCOC(=O)c1ccc(OC(=O)c2sc3ncn(Cc4ccccc4Cl)c(=O)c3c2C)cc1 | . | 2% | 11% | -2% | 1%[59 µM]
CC(C)c1cnc2c(c1SCC(=O)N1CCCCC1)c(=O)n(C)c(=O)n2C | . | -10% | 13%[57 µM] | -5% | ?
COc1cccc(NC(=O)CCc2nnc3n(CC(C)C)c(=O)c4ccccc4n23)c1 | . | 2% | 19% | -13% | ?
Cc1cc(C(=O)CSc2nc(N)cc(N)n2)c(C)n1-c1cccc(F)c1 | -16% | ? | ? | 28µM* | -18%[59 µM]
CCOC(=O)Nc1nc(-c2ccccc2)c(C(=O)c2ccccc2)s1 | . | 2% | 19% | -12% | 0%
O=C(O)C1CCN(C(=O)c2ccccc2N2C(=O)[C@@H]3Cc4c([nH]c5ccccc45)C(c4cccc(Cl)c4)N3C2=O)CC1 (stereo partly specified) | . | -38% | -4% | -14% | -8%[12.7 µM]
COC(=O)C1=C(C)NC(C)=C(C(=O)O[C@@H]2CCCN(Cc3ccccc3)C2)[C@@H]1c1cccc([N+](=O)[O-])c1 | . | . | ? | 45µM* | .
